{
  "source": "PubChem BioAssay (NCI)",
  "note": "Values joined by “and” are separate entries in the source; they are usually repeats but may differ in a detail not shown here. Identical values can stand only once. Compounds without any hit were thinned out: in the full panel of roughly 83,000, 20% have a hit.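 Method: cells in 96-well plates; compound added at one concentration; 48 h incubation; percent growth measured; values under 10 scored active.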 Active and inactive are the calls of the source.",
  "data": [
    {"tested_on": "HOP-92 NSCLC", "experiment": "NCI-60 one-dose screen, 48 h (100 = growth as untreated, 0 = no growth, -100 = all killed)", "details": "10 µM", "description": "(§1) Growth inhibition of the HOP-92 human Non-Small Cell Lung tumor cell line is measured as a screen for anti-cancer activity. Cells are grown in 96 well plates and exposed to the test compound for 48 hours. Compounds are tested at a single concentration, which is 10^-5 M for most compounds. The reported endpoint is percent growth (GI% or GIPRCNT), where numbers from 0 - 100% represent growth inhibition, and numbers from -100% - 0 represent cell death. For example, a value of 40 represents 60% growth inhibition. A value of 0 means no net growth occurred over the course of the experiment. A value of -40 indicates 40% of cells at the beginning of the experiment died by the end of the experiment. A value of -100 means all cells are dead at the end of the experiment.\n(§2) NCI-60 Human Tumor Cell Lines Screen was performed using the standard one-dose NCI protocol, which is described in more detail at https://dtp.cancer.gov/discovery_development/nci-60/default.htm.\n(§3) Compounds with GIPRCNT values below 10 were considered active. Activity score was based on GIPRCNT using the following formula: […]\n(§4) Score is 0 for GIPRCNT values of 100 or above, 50 for GIPRCNT values of 0, and 100 for GIPRCNT values of -100.", "values": [
      {"smiles": "CS/C(=C\\c1ccc(C(=O)c2ccc(C)cc2)n1C)S(C)=O", "note": "(stereo not given)", "growth": "71.7% (inactive)"}
    ]},
    {"tested_on": "HOP-92 NSCLC", "experiment": "NCI-60 one-dose screen, 48 h (100 = growth as untreated, 0 = no growth, -100 = all killed)", "details": "10 µM unless noted", "description": "as §1, §2, §3, §4", "values": [
      {"smiles": "Cc1c(O)nc(N)[nH]c1=O", "growth": "108% (inactive)"},
      {"smiles": "CCn1c2ccc(N(C)C)cc2c2cc(N(C)C)ccc21", "growth": "90.6% (inactive)"},
      {"smiles": "Cc1cc(Cl)nc(Nc2ccccc2)n1", "growth": "91.2% (inactive)"},
      {"smiles": "CCOc1ccc(/C=C\\C(=O)O)cc1", "growth": "86.9% (inactive)"},
      {"smiles": "CN(C)C(=N)N=C(N)N", "growth": "114% (inactive) and 122% (inactive)"},
      {"smiles": "ON=C(C1CCCCC1)C1CCCCC1", "growth": "85.7% (inactive)"},
      {"smiles": "CCCC(=O)Oc1ccc2ccccc2c1", "growth": "89.5% (inactive)"},
      {"smiles": "CCN(CC)C(CC(=O)c1ccccc1)C(=O)c1ccccc1", "note": "(stereo not given)", "growth": "93.4% (inactive)"},
      {"smiles": "Nc1ccc(O)c(C(=O)O)c1", "growth": "104% (inactive) and 105% (inactive)"},
      {"smiles": "CCCC(=O)OCC(COC(=O)CCC)OC(=O)CCC", "growth": "87.3% (inactive)"},
      {"smiles": "COc1cc2oc3cc(=O)cc4oc(-c5ccccc5)cc(c2c2c1CCC(c1ccccc1)O2)c43", "note": "(stereo not given)", "growth": "81.1% (inactive)"},
      {"smiles": "Nc1c(S(=O)(=O)O)cc(Br)c2c1C(=O)c1ccccc1C2=O", "growth": "73.4% (inactive)"},
      {"smiles": "C/C(=C\\c1ccccc1)C(O)C(=O)c1nc2ccc([N+](=O)[O-])cc2[nH]c1=O", "note": "(stereo not given)", "growth": "78.9% (inactive)"},
      {"smiles": "CCOC(=O)C1=CC(=O)CC(C)(C)O1", "growth": "93.5% (inactive) and 97.1% (inactive)"},
      {"smiles": "O=C(O)/C=C/C=C/c1ccccc1", "growth": "99.5% (inactive) and 102% (inactive)"},
      {"smiles": "O=C1c2ccccc2CN1c1ccccc1", "growth": "104% (inactive)"},
      {"smiles": "Cc1cc2nc3ccc(=[N+](C)C)cc-3sc2cc1N", "growth": "43.1% (inactive) and 8.68% (active)"},
      {"smiles": "O=C1Cc2ccccc2C(=O)N1", "growth": "49.9% (inactive)"},
      {"smiles": "CC1NC(C)c2ccc3ccccc3c2O1", "note": "(stereo not given)", "growth": "101% (inactive)"},
      {"smiles": "CC(=O)Oc1cc(C(C)C)c(OCCN(C)C)cc1C", "growth": "107% (inactive)"},
      {"smiles": "O=COCCCc1ccccc1", "growth": "84.9% (inactive)"},
      {"smiles": "OCc1cccc(F)c1", "growth": "118% (inactive)"},
      {"smiles": "O=C1C=CC[C@H](/C=C/c2ccccc2)O1", "growth": "10.3% (inactive) and -15.8% (active)"},
      {"smiles": "OCCS", "growth": "95.2% (inactive)"},
      {"smiles": "Cc1c(Cl)cc(Cl)c(N)c1Cl", "growth": "76.9% (inactive)"},
      {"smiles": "N#CC1c2ccccc2C=CN1C(=O)c1ccccc1", "note": "(stereo not given)", "growth": "75.5% (inactive)"},
      {"smiles": "S=c1nn[nH]n1C1CCCCC1", "growth": "93.2% (inactive)"},
      {"smiles": "Nc1ccccc1SC(CC(=O)c1ccccc1)c1cccc([N+](=O)[O-])c1", "note": "(stereo not given)", "growth": "95.9% (inactive)"},
      {"smiles": "CC(C)(C)OC(=O)NCCc1ccc(N)cc1", "growth": "88.4% (inactive)"},
      {"smiles": "CCOC(=O)c1ccncc1", "growth": "108% (inactive)"},
      {"smiles": "O=C1C=CC(n2cc(F)c(=O)[nH]c2=O)O1", "note": "(stereo not given)", "growth": "112% (inactive)"},
      {"smiles": "NCCCCCC(=O)O", "growth": "97.2% (inactive) and 90.1% (inactive)"},
      {"smiles": "CC(=O)c1cccc(OC(=O)c2ccccc2)c1", "growth": "82.9% (inactive)"},
      {"smiles": "CCc1ccccc1-n1[nH]c(C)c(C=N)c1=O", "growth": "98.6% (inactive)"},
      {"smiles": "O=C(c1ccccc1)C1(Br)CCCCC1", "growth": "88.1% (inactive)"},
      {"smiles": "CCC(C)NC(=O)c1ccccc1C", "note": "(stereo not given)", "growth": "84.5% (inactive)"},
      {"smiles": "COc1ccc2oc3cc(NCCN(C)C)ccc3c(=O)c2c1", "growth": "88.2% (inactive) and 82.1% (inactive)"},
      {"smiles": "O=C(c1ccc(Cl)cc1)C1C(c2ccccc2)C1[N+](=O)[O-]", "note": "(stereo not given)", "growth": "80.9% (inactive)"}
    ]},
    {"tested_on": "HOP-92 NSCLC", "experiment": "NCI-60 one-dose screen, 48 h (100 = growth as untreated, 0 = no growth, -100 = all killed)", "details": "100 µM", "description": "as §1, §2, §3, §4", "values": [
      {"smiles": "CS/C(=C\\c1ccc(C(=O)c2ccc(C)cc2)n1C)S(C)=O", "note": "(stereo not given)", "growth": "64.6% (inactive)"}
    ]}
  ]
}
